{"source": "the supplement of paper PMC10681739", "note": "Whole data set: some 4,100 sequences, median “arbitrary fluorescence units” near 780, cut for the highest 2% near 22,000. This is one part of a sample in which the highest values are shown more often than they occur.", "data": [{"biological_target": "T1, ETS1 (UniProt P14921)", "T1 sequence": "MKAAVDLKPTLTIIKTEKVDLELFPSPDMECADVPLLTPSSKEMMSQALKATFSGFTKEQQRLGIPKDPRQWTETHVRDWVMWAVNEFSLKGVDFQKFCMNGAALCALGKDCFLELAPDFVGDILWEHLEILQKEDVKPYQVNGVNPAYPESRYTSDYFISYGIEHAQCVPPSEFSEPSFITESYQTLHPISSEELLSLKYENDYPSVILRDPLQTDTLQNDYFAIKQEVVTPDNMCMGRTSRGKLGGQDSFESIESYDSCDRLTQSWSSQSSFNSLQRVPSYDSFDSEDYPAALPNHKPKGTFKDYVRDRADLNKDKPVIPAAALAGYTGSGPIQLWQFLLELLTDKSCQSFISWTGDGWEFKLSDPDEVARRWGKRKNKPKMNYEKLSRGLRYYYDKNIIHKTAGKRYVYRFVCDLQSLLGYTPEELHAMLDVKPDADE", "experiment": "ETS1 binding intensity (PBM fluorescence), ETS1 alone (arbitrary fluorescence units); higher = stronger binding", "details": "ETS1 concentration 1 nM; RUNX1 concentration 0 nM", "in_short": "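Recombinant full-length human ETS1 was applied at 1 nM, without RUNX1, to double-stranded Agilent 4 × 180k arrays of 36-bp genomic probes carrying a mutated RUNX1 partner site, following standard PBM protocols. Detection used an anti-ETS1 antibody (Cell Signaling Technology 14069) and an Alexa488-conjugated secondary antibody, with scanning on a GenePix 4400A. Each sequence was printed as four replicate spots. Binding level is the spot fluorescence intensity, summarised across replicates and not normalised.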", "values": [{"sequence": "TTGCTCCCGGAAGCCCCGCCCGTCCGTGGCTCCTGA", "ETS1 binding intensity": 1350}, {"sequence": "CCGCTTCCGGCCTTCGCCCGGCTTAGCCGCGTCGCA", "ETS1 binding intensity": 34700}, {"sequence": "GGGGGAGTTTTCGGAAGCGCTAACAGCGTTGGGGCC", "ETS1 binding intensity": 566}, {"sequence": "GGTCACTTCGGCCCAGAGGCCCGCTCTTCCGCTGAG", "ETS1 binding intensity": 564}, {"sequence": "GGTCGCTCTGGTGACGGGGGAGGAAATTCTGTCCGT", "ETS1 binding intensity": 512}, {"sequence": "CTCCATTATTCCGGCCAGGTGCCCTTCTGGGATAAG", "ETS1 binding intensity": 670}, {"sequence": "GGATCGGCCTGAGGTGTGTCTCATTTCCTGTAGGTA", "ETS1 binding intensity": 2130}, {"sequence": "GCCACACTTCCGGCGGGGCTGCGACTGCAGAGGGGC", "ETS1 binding intensity": 38700}, {"sequence": "CTGCACTTCCGGTCAGGCGGTCGGGCTGAGGGGCCC", "ETS1 binding intensity": 36600}, {"sequence": "TTTTTTCCGCCTGTAGGGTCACATTGGGGTTGATTG", "ETS1 binding intensity": 2790}, {"sequence": "CCCACCTCGGCCCACGCCGAGCGTGGCGGAACAGCT", "ETS1 binding intensity": 385}, {"sequence": "GGATTTTGGGGTAGCGAACCCCGGGGCCGGAAGCAG", "ETS1 binding intensity": 1080}, {"sequence": "TTGCGCCGGACGCCACTTTCGGTCCCCGTGGACACG", "ETS1 binding intensity": 602}, {"sequence": "TCCCTCCTCCGCTCAGACCCACTTCCTGTCTGCTTC", "ETS1 binding intensity": 8330}, {"sequence": "GCACTTCCGGAGCCGGGCGTCTACAGGCCGAGGCCA", "ETS1 binding intensity": 28500}, {"sequence": "CTTGGGGTCCCCTCGGGTGGTGGCAGGATGTAGGTA", "ETS1 binding intensity": 480}, {"sequence": "ACCTTCGCCGCTGTCCCCAGCCTCTTCCTGTCCCGG", "ETS1 binding intensity": 1130}, {"sequence": "GCGGGGCGTGTCCACGCACTTCCGGTTTTCTCGAAA", "ETS1 binding intensity": 28700}, {"sequence": "TCCCAGTTTATGGGAAGGGTTGAGGGAAGTGAGGGG", "ETS1 binding intensity": 531}, {"sequence": "GTGATAAGAACGACAGGCCACTTCCCAAAGATCAAA", "ETS1 binding intensity": 531}, {"sequence": "CCGAGCGCATTTTACGTGGTGCTGCATTTCCGGTAG", "ETS1 binding intensity": 3930}, {"sequence": "CGGAGAGCTCGCGGCAATTCCGTTTCCCCGCCCTTT", "ETS1 binding intensity": 404}, {"sequence": "GTGACGTGGCTGTAGGTCTCATTTCCTGCACGGCCT", "ETS1 binding intensity": 2060}, {"sequence": "CTCCGCTGTCCCCTGCAGGCACCGAGGGCGGAACCA", "ETS1 binding intensity": 347}, {"sequence": "ACTTTGTCAGTGTAGTTTTCACATCCTGTCCTAGCT", "ETS1 binding intensity": 2870}, {"sequence": "CCTGACTTCCTCCTCCCCCTCCCGCCCCAATTCCGC", "ETS1 binding intensity": 4620}, {"sequence": "CCTGGGGGGCCGGAAGCCCCGCTTCGGCCCCAGCCC", "ETS1 binding intensity": 2820}, {"sequence": "GCAGCTTCCGCGGCCCCCGCCCGGCCTGCAGCGCCA", "ETS1 binding intensity": 2350}, {"sequence": "TGTCATCCCGGAAACTGATAACAAGACCTCGAGTCA", "ETS1 binding intensity": 4740}, {"sequence": "CCAACGAGCACTTCCGCTTCCCGAAGCTCCAGCGGC", "ETS1 binding intensity": 27700}, {"sequence": "CAAGAGCCGGAAGTCCCTTGTGCCGTAGTCCTTCCC", "ETS1 binding intensity": 9220}, {"sequence": "CTGACGCATTTCCGGCCTTTGGGGTTGATCGGTCAT", "ETS1 binding intensity": 26200}, {"sequence": "GCCCCGGAAGCTCCTTAAGGAGGACCGTGTGAGTTT", "ETS1 binding intensity": 1880}]}]}
